Screens: PubChem BioAssay, several laboratories
Autofluor counter – flagged as autofluorescent in microsphere protease counterscreen; 360,000 compounds, 3.1% hits; compound autofluorescence counterscreen, microsphere flow cytometry; hits give high values; fluorescence intensity (test concentration not listed); AID 624483; in the data active = fluorescence intensity above about 16000; inconclusive = no clear call, values can overlap the other calls
Anthrax LF prot – anthrax lethal factor protease inhibition; P15917; multiplex microsphere protease cleavage assay, LF; inhibition, % at 10 µM; 360,000 compounds, 0.12% hits; AID 588501; also: plate controls were buffer without enzyme for full effect and enzyme alone for no effect
Target sequence (P15917 whole entry, looked up): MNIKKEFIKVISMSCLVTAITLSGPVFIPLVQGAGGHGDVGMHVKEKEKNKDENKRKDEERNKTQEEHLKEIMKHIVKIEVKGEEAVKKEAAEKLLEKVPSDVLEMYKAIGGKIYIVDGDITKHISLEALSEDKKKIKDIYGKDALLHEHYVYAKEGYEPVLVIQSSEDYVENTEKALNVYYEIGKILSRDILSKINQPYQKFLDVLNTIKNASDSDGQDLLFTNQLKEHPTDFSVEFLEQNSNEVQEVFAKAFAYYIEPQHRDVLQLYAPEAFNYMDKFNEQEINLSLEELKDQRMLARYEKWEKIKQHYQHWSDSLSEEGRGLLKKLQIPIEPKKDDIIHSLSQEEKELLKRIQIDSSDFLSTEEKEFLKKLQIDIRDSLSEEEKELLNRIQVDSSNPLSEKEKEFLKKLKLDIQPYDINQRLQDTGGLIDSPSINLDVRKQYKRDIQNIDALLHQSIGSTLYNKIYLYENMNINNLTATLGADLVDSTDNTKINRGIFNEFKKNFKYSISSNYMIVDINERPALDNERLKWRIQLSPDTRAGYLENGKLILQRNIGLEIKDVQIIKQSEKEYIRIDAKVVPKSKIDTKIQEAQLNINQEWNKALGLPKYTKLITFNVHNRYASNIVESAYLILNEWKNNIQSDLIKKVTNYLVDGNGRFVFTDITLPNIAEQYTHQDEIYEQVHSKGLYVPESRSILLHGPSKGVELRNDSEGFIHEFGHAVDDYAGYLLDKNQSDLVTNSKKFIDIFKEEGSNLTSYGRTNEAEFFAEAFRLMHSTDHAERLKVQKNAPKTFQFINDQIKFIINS
BoNT A protease – blocks Botulinum neurotoxin A light chain protease; 360,000 compounds, 0.17% hits; inhibition, % at 10 µM; AID 588499; multiplex microsphere protease substrate cleavage, flow cytometry; also: plate controls were buffer without enzyme for full effect and enzyme alone for no effect
PfHsp40 yeast – restores yeast growth despite PfHsp40 toxicity; S. cerevisiae expressing PfHsp40, growth rescue, ATP luminescence; AID 504582; 340,000 compounds, 0.68% hits; growth rescue, % at 12.5 µM; in the data active = growth rescue above about 28%, passing the limit was not always enough; inconclusive = no clear call, values can overlap the other calls;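 also: yeast W303a lacking pdr1 and pdr3 grown in galactose medium; growth measured after three days at 30 °C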
BoNT F protease – BoNT F light chain protease inhibition | Multiplex microsphere protease cleavage assay, flow cytometry | inhibition, % at 10 µM | 360,000 compounds, 0.22% hits | AID 588497; in the data active = inhibition above about 35%, passing the limit was not always enough; inconclusive = no clear call, values can overlap the other calls; also: plate controls were buffer without enzyme for full effect and enzyme alone for no effect
MazEF act – increases E. coli MazEF RNase cleavage of RNA. P0AE70. FAM/BHQ RNA-DNA oligo cleavage fluorescence, 5 h. activation, % at 20 µM. 350,000 compounds, 0.32% hits. AID 504720; in the data active = activation above about 50%
The depositor's hits bear a star; u = inconclusive; x = no result given; + = active, no number; ! = not confirmed by another sample. Hits are enriched below; roughly 4.3% of the tested compounds scored in any of these assays. Rule as the data show it, unless noted: active = inhibition above about 30%; inconclusive = no clear call, values can overlap the other calls; inactive = below that.

SMILES	Autofluor counter	Anthrax LF prot	BoNT A protease	PfHsp40 yeast	BoNT F protease	MazEF act
O=C(NCN1CCc2ccccc2C1)c1ccccc1	17046*	-1	-2	1	-6	4
Cc1ccc(Cn2c(-n3nc(C)cc3C)nc3c2c(=O)[nH]c(=O)n3C)cc1	22348*	-5	3	-2	3	2
COCCCNCCOCCSc1ccc(Cl)cc1	7474	0	0	0	0	-5
CCOCCCNC(=S)N(CCCN(C)C)Cc1cc2cc3c(cc2[nH]c1=O)OCCO3	3011	9	5	-3	u	5
COc1cccc(/C=C/c2ccc3cccc(O)c3n2)c1OC	3734	-9	2	-1	u	-10
COc1ccc(-c2nnc(-c3ccc(N)cc3)o2)cc1	9135	-6	1	-1	7	5
Cc1ccc(-n2c(SCc3ccc([N+](=O)[O-])cc3)nc3ccccc3c2=O)cc1	20811*	-6	4	0	2	-12
Cc1ccc2c(c1)N(CC(=O)NCc1ccco1)C(=O)CO2	7286	0	-2	-2	-4	5
CCCCCn1c(CN2CCN(Cc3ccccc3)CC2)nc2c1c(=O)[nH]c(=O)n2C	22888*	0	-1	0	-1	4
COc1ccc(C(CNC(=O)c2ccc(OCc3c(C)noc3C)cc2)N2CCCC2)cc1 (stereo not drawn)	17256*	-2	-5	0	7	0
COn1c(SC2CCCCC2)nc2ccccc2c1=O	17818*	-3	-6	-1	-8	-5
Cn1c(N)c(C(=O)COC(=O)C2=NNC(=O)CC2)c(=O)n(C)c1=O	3368	-2	2	-1	8	-8
COc1ccc(CN2C(=O)C(O)(CC(=O)c3ccc4c(c3)OCO4)c3ccccc32)cc1OC (stereo not drawn)	22009*	-4	5	1	4	5
C=CCn1c(NCc2ccccc2)nc2ccccc21	6295	-7	1	0	3	-4
Cc1ccc(-n2nc3c(=O)n(CCCC(=O)NCc4cccc(F)c4)nc(C)c3c2C)cc1	5820	2	-3	0	0	0
CC1(c2nnnn2-c2ccc3c(c2)OCCO3)CCC(=O)N1Cc1cccc(C(F)(F)F)c1 (stereo not drawn)	5403	2	1	x	3	x
O=C(NCc1ccccc1)NC1(C(=O)N2CCOCC2)CCCCC1	2828	-2	0	0	5	2
CN(C)P1(N(C)C)=Nc2c(c(N)nn2C)C(c2ccccc2)=N1	2913	-1	1	39*!	-3	4
CCOC(=O)c1cnc(-n2cc(C)cn2)nc1NCc1ccc2c(c1)OCO2	21542*	0	u	0	-2	-5
CCOC(=O)N1CCN(C(=O)C2CC(c3cc(OC)ccc3OC)=NO2)CC1 (stereo not drawn)	23965*	1	u	0	-1	-5
O=C(Nc1scc(-c2ccccc2)c1C(=O)O)c1ccccc1Cl	3823	-8	0	1	-2	5
COc1ccc(Br)c(C(=O)OCc2cc(=O)oc3cc(C)ccc23)c1	4243	-1	0	-1	-2	86*
Cc1cccc(/C=N\Nc2cn[nH]c(=O)c2Cl)c1	17627*	3	12	0	11	10
O=C1Nc2ccccc2OC1CC(=O)N1CCN(c2cccc(C(F)(F)F)c2)CC1 (stereo not drawn)	21735*	2	2	1	1	-5
N=c1c2c(n(Cc3ccc(Cl)cc3)c3c1CCC3)CCC2	20485*	-1	-2	-1	-1	11
SMILES	Autofluor counter	Anthrax LF prot	BoNT A protease	PfHsp40 yeast	BoNT F protease	MazEF act
CCOc1cc(C(=O)NCc2ccccc2)ccc1OCC(=O)N1CCCCC1	2769	1	0	0	-5	-4
COc1cccc(C(=O)NCC2CCCN(C(=O)c3ccc(C=O)cc3)C2)c1OC (stereo not drawn)	5363	0	2	2	1	6
COc1cccc(N2CCN(Cc3cccc(Cl)c3)CC2)c1	24340*	-5	u	1	-6	5
COc1ccc(-c2nc3ccc(C(=O)NCC(OC)OC)cc3nc2-c2ccc(OC)c(OC)c2)cc1OC	3509	5	2	0	-2	-3
O=S(=O)(Nc1ccc(-c2cn3c(n2)SCC3)cc1)c1ccccc1F	x	x	x	0	x	-1
O=C(Nc1nnc(SCc2cccc(F)c2)s1)c1ccco1	4075	1	0	0	0	8
COc1ccc(C(=O)n2cnc3ccccc32)cc1[N+](=O)[O-]	3660	-9	-4	1	u	9
Cc1ccc(S(=O)(=O)Nn2c(O)c(C=C3N=c4ccccc4=N3)sc2=S)cc1	5052	6	8	0	-5	-17
CCC(C)(C)NC(=O)C(c1ccc(O)cc1)N(CCOC)C(=O)CCC(=O)Nc1nccs1 (stereo not drawn)	4168	1	-1	1	2	235*
COCc1nnc(NC(=O)c2cc(Cl)ccc2OC)s1	23665*	-1	-2	0	-5	9
CCCCCCCNC(=O)C1(CC2CC(c3ccc(Cl)cc3)=NO2)CCN(C(=O)CCCCCBr)CC1 (stereo not drawn)	3395	-11	-1	u	-22	4
Cc1cc(/C=C2\C(=O)NC(=O)N(c3cccc(Br)c3)C2=O)c(C)n1C	2594	0	0	2	-2	230*
CCOc1ccc(NC(=O)Nc2cc(C)ccc2F)cc1	16132*	-5	1	0	2	8
Cc1ccc2c(n1)sc1c(-c3ccccc3)c(C#N)c(N)nc12	4249	7	15	0	-16	52*
CC1CCN(S(=O)(=O)c2cccc(S(=O)(=O)N3CCCC3)c2)CC1	2990	-2	-6	-1	-5	7
COc1ccccc1C(=O)Nn1c(C2CCC2)nc2ccccc2c1=O	23194*	0	u	0	0	-11
O=c1[nH]c2ccc(N=Cc3c(O)ccc4cc(Br)ccc34)cc2[nH]1	7856	-5	1	-1	-11	256*
Cc1cc(/C=C2\NC(=S)N(C)C2=O)ccc1N1CCCC1	6349	5	5	1	9	214*
COc1c(O)c(=O)n2c3ccccc3c3ccnc1c32	5041	-2	0	66*	-3	1
Cn1c(O)c(N=Nc2ccc(F)cc2)c2ccccc21	3641	-5	0	2	4	337*
O=C1NC(=O)C2(Cc3ccccc3N3CCCC32)C(=O)N1c1ccc(Cl)cc1 (stereo not drawn)	x	x	x	-1	x	-1
Cn1c(=O)c2c(nc(NCc3ccco3)n2CCc2ccccc2)n(C)c1=O	2986	-2	1	1	-3	-9
Cc1nn2c(-c3ccco3)nnc2c2ccccc12	8979	-1	2	3	6	6
Cc1cc(C(=O)N2CCN(c3ccccc3Cl)CC2)c(C)o1	3680	5	2	0	6	-16
Cc1ccc(S(=O)(=O)c2cc3c(=O)n4ccccc4nc3n(C)c2=N)cc1C	5316	-3	2	0	0	7
Cc1ccc(-c2ccc(=O)n(CC(=O)NCC3COCCO3)n2)cc1 (stereo not drawn)	5761	0	0	-1	0	-7
